SMN2 splice enh: enhancers of SMN2 splice variant expression. HEK293 SMN2-luciferase splicing reporter, luminescence, 30-36 h. Potency, µM (titrated, usually from 46.1 µM), most hits filed as activators. 210,000 tested, 2.8% active. AID 1458; also: nearly all actives have a fitted effect of over 55% in size
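HEK293 cells carry an SMN2 minigene-luciferase reporter in which exon 7 inclusion puts luciferase in frame. Cells were seeded at 2000 cells/well, attached for 10-12 hours, then exposed to compounds for 30-36 hours at 37C before ONE-Glo luminescence.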
Rab9 prom act: activates the Rab9 promoter; Huh7 Rab9 promoter-luciferase reporter, luminescence, 24 h; Potency, µM (series often up to 9.22 µM), actives largely listed as activators; 320,000 tested, 2.8% active; AID 485297; also: nearly all actives have a fitted effect of over 60% in size
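Rab9 promoter-driven luciferase in stably transfected Huh7 cells; 1500 cells/well rested 2 h, exposed to compound in DMSO for 24 h at 37 °C, 5% CO2. Luminescence read 10 min after adding luciferase reagent at ambient temperature.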
FLuc counter: firefly luciferase modulation, counter-screen for miR-21 project | P08659 | purified FLuc, Km substrates, luminescence inhibition | Potency, µM (doses to about 57.5 µM), hits mostly inhibitors | 360,000 tested, 6.9% active; also: nearly all actives have a fitted effect of over 55% in size
Target sequence (P08659 whole entry, looked up): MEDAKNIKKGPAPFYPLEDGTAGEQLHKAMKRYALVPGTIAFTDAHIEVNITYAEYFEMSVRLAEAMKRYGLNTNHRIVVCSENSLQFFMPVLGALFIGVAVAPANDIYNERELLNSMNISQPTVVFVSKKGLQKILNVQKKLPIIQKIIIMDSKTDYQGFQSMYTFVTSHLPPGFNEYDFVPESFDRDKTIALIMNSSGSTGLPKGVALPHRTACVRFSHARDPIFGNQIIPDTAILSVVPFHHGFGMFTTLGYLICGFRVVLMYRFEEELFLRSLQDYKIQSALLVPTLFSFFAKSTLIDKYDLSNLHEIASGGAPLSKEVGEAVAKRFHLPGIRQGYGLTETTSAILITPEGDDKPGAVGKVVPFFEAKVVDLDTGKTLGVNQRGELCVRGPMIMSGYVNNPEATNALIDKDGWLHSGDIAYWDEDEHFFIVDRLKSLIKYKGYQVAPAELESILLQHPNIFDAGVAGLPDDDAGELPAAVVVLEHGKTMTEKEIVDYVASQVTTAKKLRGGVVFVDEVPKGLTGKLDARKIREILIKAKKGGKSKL
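Biochemical qHTS of compounds, final roughly 60 µM downward over six points, against 10 nM purified firefly luciferase using Km concentrations of substrates (10 uM D-luciferin, 10 uM ATP) in Tris acetate pH 7.5 buffer; luminescence output.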
NPC1 prom act: activates the NPC1 promoter. Potency, µM (titrated, usually from 9.22 µM), most hits filed as activators. Huh7 NPC1 promoter luciferase reporter, 24 h. 320,000 tested, 2.4% active; also: nearly all actives have a fitted effect of over 60% in size
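Huh7 reporter cells (NPC1 promoter driving luciferase) are dosed with compound for 24 h at 37 °C, 5% CO2; luciferase detection reagent is then added and luminescence measured after 10 min at ambient temperature.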
ELG1 genotox: genotoxicity induction in ELG1-luciferase HEK293T cells; HEK293T ELG1-luciferase reporter, luminescence, 16 h; Potency, µM (titrated, usually from 46 µM), usual class: activators; 330,000 tested, 1.3% active; also: nearly all actives have a fitted effect of over 60% in size
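After overnight (16 hr) compound treatment at 37 °C, ELG1-luciferase HEK293T cells were lysed with ONE-Glo; luminescence quantified 30 min later at room temperature.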
Hits are given with their value; . = inactive; ? = inconclusive; / = no result shown; [ ] = remark or other dose. Shown are actives, neighbours in structure and some others; about 7.5% of the full set was active somewhere. Calls follow the shape of the dose curve; as a rule, active = well fitted curve in the direction sought with a large enough effect; inconclusive = small, poorly fitted or top-dose-only effect, or another doubt; inactive = no such curve, though single readings can be large; an effect the other way counts as inactive or inconclusive.

SMILES	SMN2 splice enh	Rab9 prom act	FLuc counter	NPC1 prom act	ELG1 genotox
CN(Cc1cc(-c2ccccc2)on1)C(=O)c1cc(COc2c(F)cccc2F)on1	/	2.5µM	24µM	.	.
COc1ccc2nc(NC(=O)CSc3cn[nH]n3)sc2c1	/	3.98µM	6.75µM	?	?
COc1ccc(C2=NCC(CSc3nnc(-c4ccc5c(c4)OCO5)o3)S2)cc1 (stereo not drawn)	.	?	9.53µM	.	.
CC1=NN(c2ccccc2)C(=O)/C1=C/c1cn(C)c2ccccc12	/	.	6µM	.	.
COc1ccc(Br)cc1/C=N/NC(=O)C[n+]1ccccc1	/	.	.	.	.
CC1(C)NC(=O)N(CCCOc2ccc(Br)cc2Cl)C1=O	?	?	11µM	2.8µM	15µM
COc1ccc2occ(C(C)=O)c2c1	.	.[1.84 µM]	.	.	.
Cc1cccn2c(=O)nc(SCC(=O)NC3CCCC3)nc12	/	.	.	.	.
CCOC(=O)Cc1ccc(NC(=O)NCc2cccn2Cc2ccccc2)cc1	/	/	.	/	/
O=C(Nc1cc(S(=O)(=O)N2CCOCC2)ccc1N1CCOCC1)c1cc2c(s1)CCC2	/	.	.	.	.
CN(c1ccc(Cl)cc1)S(=O)(=O)c1nnc(NC(=O)C2CCCCC2)s1	/	/	.	/	/
CC(=O)c1ccc(NC(=O)C2(c3ccccc3)CCOCC2)cc1	.	?	13.5µM	3.16µM	?
O=C(NCC1CCCN(C(=O)c2cscn2)C1)c1ccc(-c2ccccc2)cc1 (stereo not drawn)	/	.	17µM	.	.
C/C(=N\Nc1cccc(C(=O)O)c1)c1ccc(Cl)s1	/	2.8µM	11µM	3.2µM	?
Cc1ccc(N=Cc2sc(O)c3ccccc23)c(C)c1	11µM	1µM	?	?	.
Cc1cc(C)cc(NC(=O)c2cc(Cl)sc2Cl)c1	.	.	?	.	.
O=C(Nc1ccncc1)Nc1cccc(Cl)c1Cl	/	.	?	.	.
O=S(=O)(c1ccc(NCc2ccccc2)cc1)N1CCOCC1	/	.	.	.	.
CC(C)n1nnnc1SCC(=O)Nc1ccc2c(c1)OCCO2	/	?	17µM	3.2µM	?
COc1cc(NC(=O)CSc2nc3nc(C)c(Cc4ccccc4Cl)c(C)n3n2)cc(OC)c1	/	/	.	/	/
Cc1ccccc1-n1c(SCc2csc(Nc3ccccc3)n2)nnc1-c1cccnc1	.	.	?	.	.
OC1CCCCC1Sc1nc2ccccc2s1 (stereo not drawn)	.	?	17µM	?	?
O=C(CN1C(=O)NC(c2ccccc2)(c2ccccc2)C1=O)NCc1ccc(F)cc1	/	/	/	/	.
Cc1ccccc1C(=O)O/N=C(\N)Cc1cccs1	/	?	12µM	?	?
COc1cc(/C=C(\C#N)C(=O)NCC2CCCO2)ccc1OCCC(C)C (stereo not drawn)	/	.	?	.	.
SMILES	SMN2 splice enh	Rab9 prom act	FLuc counter	NPC1 prom act	ELG1 genotox
CSc1cccc(NC(=O)c2sc3nc4n(c(=O)c3c2C)CCC4)c1	/	?	26.9µM	3.55µM	?
CCC(C)N1CC(O)=C(c2nc3ccccc3[nH]2)C1=N (stereo not drawn)	.	?	16.9µM	?	?
Cn1cccc1C(=O)C(=O)Nc1cccc(Cl)c1Cl	25µM	.	2.4µM	.	?
Cc1cc2nccc(-c3ccco3)n2n1	.	.	.	.	.
O=C(N/N=C/c1ccc([N+](=O)[O-])o1)C(=O)Nc1ccc(C(=O)O)cc1	/	.	.	.	.
Cc1ccc(C(=O)COC(=O)CCCC(=O)Nc2cc(C(F)(F)F)ccc2Cl)cc1C	.	.	2.4µM	.	.
COc1cccc(OC)c1OCCCOc1cccc2cccnc12	?	3.2µM	17µM	?	.
C=CCc1c(C)nc2c(OC)cccc2c1Cl	/	.	13µM	.	.
O=C(C1CCCO1)N1CCN(C(=S)Nc2ccc(Br)cc2)CC1 (stereo not drawn)	/	.	.	.	.
Clc1ccc(Nc2ncnc3c2cnn3-c2ccccc2)cc1	.	?	13µM	?	12µM
O=C(COC(=O)c1ccccc1Cl)NCCC1=CCCCC1	.	.	16.9µM	.	.
N#CC1=C2C=Cc3ccccc3N2CCCC1=O	.	2.82µM	10.7µM	2.24µM	?
COCc1cc(C)nc2c1C(=O)NC(c1ccc(F)cc1)N2Cc1ccccc1 (stereo not drawn)	/	/	.	/	/
O=C(Cn1nnc(-c2ccc(N3CCOCC3)cc2)n1)OC1CCCCC1	.	.	12µM	.	.
COc1ccc(CCNC(=O)Cn2nc(C)n3c(cc4occc43)c2=O)cc1OC	.	/	.	/	/
COc1ccc(OCc2nnc(SCC(=O)Nc3cccc(Cl)c3)o2)cc1	/	.	19µM	.	.
COc1ccc(-c2c(-c3cc(OC)cc(OC)c3)n(C)c3ccc(-c4ccc(S(N)(=O)=O)cc4)cc23)cc1	/	.	.	.	.
Clc1ccc(C2=NNC(=NCc3ccccc3)SC2)cc1	.	?	16.9µM	?	.
Cn1c(-c2cc3ccccc3oc2=O)nc2ccccc21	/	3.5µM	21µM	4.5µM	?
Cc1ccc(S(=O)(=O)N2CCN(C(=O)NCc3ccc(C(=O)O)cc3)CC2)cc1	/	?	.	.	.
COc1ccc(-n2nc(C(=O)NCC(=O)NCCCN3CC(C)CC(C)C3)c3ccccc3c2=O)cc1Cl (stereo not drawn)	/	.	.	.	.
Nc1[nH]c(N=NC(=O)c2ccccc2)c2ccccc12	2.82µM	1.12µM	4.78µM	1.78µM	?
CC(c1ccccn1)N(C)C(=O)c1ccc2nc(Cc3ccccc3F)oc2c1 (stereo not drawn)	/	2.8µM	6.7µM	?	13µM
Cc1ccc(-n2c(=O)c3c(cnn3C)n(CC(=O)Nc3c(C)cccc3C)c2=O)cc1	.	/	.	/	/
O=C(Nc1ccc(C(=O)OCc2cc(=O)n3c4c(sc3n2)CCCC4)cc1)c1ccc(Cl)cc1	/	/	.	/	/
SMILES	SMN2 splice enh	Rab9 prom act	FLuc counter	NPC1 prom act	ELG1 genotox
Cc1cccc(NC(=O)COC(=O)CCc2c[nH]c3ccccc23)c1	/	.	.	.	.
COc1ccc(N(CC(C)C)S(=O)(=O)c2nnc(NC(=O)c3ccco3)s2)cc1	/	.	.	.	.
Cc1ccc(C(=O)NC2CCCCC2)cc1	14.1µM	2.51µM	21.3µM	2.82µM	.
CCc1ccc(NC(=O)C2=CC=CN3CCS(=O)(=O)N=C23)cc1	/	.	15µM	.	.
N/C(=N\OC(=O)Cc1cccc2ccccc12)c1ccccn1	.	.	?	.	?
CS(=O)(=O)c1ccc2nc(NC(=O)c3ccccc3Br)sc2c1	/	?	9.5µM	2.8µM	?
O=C1C=CC2(OCCCO2)C(Br)=C1CO	.	/	/	/	/
Cc1ccc(NC(=O)NNC(=O)c2ccccc2)cc1	.	.	.	.	.
CCC(C)(C)NC(=O)C(c1ccc(OC)cc1)N(C(=O)CCC(=O)Nc1cc(C)on1)c1ccc2c(c1)OCO2 (stereo not drawn)	/	.	.	.	.
CNC(=S)Nc1ccc(-c2nc3ccc(C)cc3s2)cc1	11µM	0.4µM	1.3µM	0.79µM	?
COc1cc(SC)ccc1C(=O)OCC(=O)NC1CCCC1	.	?	24µM	.	?

Assay outcomes (PubChem BioAssay)
